# Laboratory results as given in the supplement of paper PMC10849652.
# About 8,800 targets were measured; listed, in parts, are those with a hit and a random draw of the rest. About 0.5% of all pairs of compound and target were hits. Values without a mark were called inactive.
# Legend:
# Assay in all cases: log2 fold change, soluble protein after heating vs DMSO (PISA); higher = thermal stabilisation; K562 lysate, 10 uM; active = over 0.2 and 3.5 SD of the protein, either way, in both replicates (recomputed)
# alvocidib = compound: CN1CC[C@H](c2c(O)cc(O)c3c(=O)cc(-c4ccccc4Cl)oc23)[C@H](O)C1 [alvocidib]
# Procedure, shortened: (§1)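 Soluble protein was defined as the supernatant remaining after 21,000xg for 90 min, following pooling of heated aliquots and adjustment to 0.5% NP-40 at 4°C. Before that, crude K562 extract at 1 mg/mL protein in PBS pH 7.4 with 1 mM MgCl2 was treated with 10 μM compound for 30 min and heated for 3 min across 48°C-58°C. Quantification used TMTpro 16plex LC-MS/MS with channel sums equalised, and values are log-two fold changes in thermal stability relative to solvent controls from duplicates.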
# defactinib = compound: CNC(=O)c1ccc(Nc2ncc(C(F)(F)F)c(NCc3nccnc3N(C)S(C)(=O)=O)n2)cc1 [defactinib]
# Procedure, shortened: as §1
# encorafenib = compound: COC(=O)N[C@@H](C)CNc1nccc(-c2cn(C(C)C)nc2-c2cc(Cl)cc(NS(C)(=O)=O)c2F)n1 [encorafenib]
# Procedure, shortened: as §1
# [1] = compound: COC(=O)[C@H](CCSC)NC(=O)C1=C(C=C(C=C1)NC[C@H](CS)N)C2=CC=CC=C2
# Procedure, shortened: as §1
# Tubastatin A = compound: CN1CCc2c(c3ccccc3n2Cc2ccc(C(=O)NO)cc2)C1 [Tubastatin A]
# Procedure, shortened: as §1
# [2] = compound: CNC(=O)C1=CC=CC=C1NC2=NC(=NC=C2Cl)NC3=C(C=C(C=C3)N4CCOCC4)OC
# Procedure, shortened: as §1
# [3] = compound: CNc1nc(-c2ccc3c(N)n[nH]c3c2)cc(N2C[C@@H](C(=O)NC3CCCCC3)CC[C@H]2C)n1
# Procedure, shortened: as §1
# [4] = compound: COc1cc2nc(-c3cc(F)ccc3O)nc(N[C@@H]3CNC[C@H]3C(C)(C)O)c2cc1OC
# Procedure, shortened: as §1
# alisertib = compound: COc1cc(Nc2ncc3c(n2)-c2ccc(Cl)cc2C(c2c(F)cccc2OC)=NC3)ccc1C(=O)O [alisertib]
# Procedure, shortened: as §1
# gefitinib = compound: COc1cc2ncnc(Nc3ccc(F)c(Cl)c3)c2cc1OCCCN1CCOCC1 [gefitinib]
# Procedure, shortened: as §1
# UniProt P48730, sequence (P48730 whole entry, looked up): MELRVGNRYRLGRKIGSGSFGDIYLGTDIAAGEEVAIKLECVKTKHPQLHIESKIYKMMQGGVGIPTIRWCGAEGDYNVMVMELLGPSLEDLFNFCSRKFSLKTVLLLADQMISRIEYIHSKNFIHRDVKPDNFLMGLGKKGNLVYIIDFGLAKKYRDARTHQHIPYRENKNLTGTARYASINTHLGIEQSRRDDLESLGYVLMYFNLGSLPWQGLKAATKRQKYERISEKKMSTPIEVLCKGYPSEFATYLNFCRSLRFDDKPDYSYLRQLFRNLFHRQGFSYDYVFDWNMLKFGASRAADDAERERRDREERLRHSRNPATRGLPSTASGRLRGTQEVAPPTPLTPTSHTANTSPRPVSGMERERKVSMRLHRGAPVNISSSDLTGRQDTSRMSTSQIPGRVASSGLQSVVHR
# UniProt Q96EP1, sequence (Q96EP1 whole entry, looked up): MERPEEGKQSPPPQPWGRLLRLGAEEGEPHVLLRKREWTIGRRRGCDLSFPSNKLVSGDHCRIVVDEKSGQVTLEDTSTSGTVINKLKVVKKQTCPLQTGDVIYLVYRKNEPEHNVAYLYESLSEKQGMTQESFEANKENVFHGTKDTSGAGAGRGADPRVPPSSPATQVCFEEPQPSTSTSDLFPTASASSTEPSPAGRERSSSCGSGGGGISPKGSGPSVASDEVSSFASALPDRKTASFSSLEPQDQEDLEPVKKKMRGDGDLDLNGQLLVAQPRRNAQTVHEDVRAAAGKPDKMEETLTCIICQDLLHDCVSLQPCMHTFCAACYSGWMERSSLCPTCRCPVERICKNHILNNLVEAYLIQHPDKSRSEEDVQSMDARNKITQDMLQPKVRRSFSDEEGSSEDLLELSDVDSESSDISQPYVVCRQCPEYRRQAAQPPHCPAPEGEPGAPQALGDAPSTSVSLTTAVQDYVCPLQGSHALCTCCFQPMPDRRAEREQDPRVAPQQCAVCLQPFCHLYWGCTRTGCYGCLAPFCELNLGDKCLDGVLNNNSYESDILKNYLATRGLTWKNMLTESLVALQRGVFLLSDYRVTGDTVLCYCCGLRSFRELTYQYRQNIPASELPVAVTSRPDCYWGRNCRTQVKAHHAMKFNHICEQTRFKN
# UniProt Q6ZPD9, sequence (Q6ZPD9 whole entry, looked up): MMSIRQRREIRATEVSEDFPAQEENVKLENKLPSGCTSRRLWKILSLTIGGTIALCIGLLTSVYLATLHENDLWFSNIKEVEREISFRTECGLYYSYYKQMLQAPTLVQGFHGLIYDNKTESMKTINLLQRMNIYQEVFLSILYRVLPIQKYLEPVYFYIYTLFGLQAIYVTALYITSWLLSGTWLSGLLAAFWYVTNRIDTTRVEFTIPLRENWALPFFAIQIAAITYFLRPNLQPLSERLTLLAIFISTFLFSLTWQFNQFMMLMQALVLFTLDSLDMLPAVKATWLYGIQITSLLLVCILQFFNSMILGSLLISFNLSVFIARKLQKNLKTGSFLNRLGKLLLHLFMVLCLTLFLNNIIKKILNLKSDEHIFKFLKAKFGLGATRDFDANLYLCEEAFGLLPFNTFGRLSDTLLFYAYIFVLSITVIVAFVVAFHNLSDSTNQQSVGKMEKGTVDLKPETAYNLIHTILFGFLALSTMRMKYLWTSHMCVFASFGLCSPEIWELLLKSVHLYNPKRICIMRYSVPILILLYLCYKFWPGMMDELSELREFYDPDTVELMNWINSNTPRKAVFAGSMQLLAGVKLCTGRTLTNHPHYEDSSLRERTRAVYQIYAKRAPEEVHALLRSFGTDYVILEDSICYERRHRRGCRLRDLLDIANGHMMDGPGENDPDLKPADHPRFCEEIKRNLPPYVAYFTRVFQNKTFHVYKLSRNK
# UniProt P50570, sequence (P50570 whole entry, looked up): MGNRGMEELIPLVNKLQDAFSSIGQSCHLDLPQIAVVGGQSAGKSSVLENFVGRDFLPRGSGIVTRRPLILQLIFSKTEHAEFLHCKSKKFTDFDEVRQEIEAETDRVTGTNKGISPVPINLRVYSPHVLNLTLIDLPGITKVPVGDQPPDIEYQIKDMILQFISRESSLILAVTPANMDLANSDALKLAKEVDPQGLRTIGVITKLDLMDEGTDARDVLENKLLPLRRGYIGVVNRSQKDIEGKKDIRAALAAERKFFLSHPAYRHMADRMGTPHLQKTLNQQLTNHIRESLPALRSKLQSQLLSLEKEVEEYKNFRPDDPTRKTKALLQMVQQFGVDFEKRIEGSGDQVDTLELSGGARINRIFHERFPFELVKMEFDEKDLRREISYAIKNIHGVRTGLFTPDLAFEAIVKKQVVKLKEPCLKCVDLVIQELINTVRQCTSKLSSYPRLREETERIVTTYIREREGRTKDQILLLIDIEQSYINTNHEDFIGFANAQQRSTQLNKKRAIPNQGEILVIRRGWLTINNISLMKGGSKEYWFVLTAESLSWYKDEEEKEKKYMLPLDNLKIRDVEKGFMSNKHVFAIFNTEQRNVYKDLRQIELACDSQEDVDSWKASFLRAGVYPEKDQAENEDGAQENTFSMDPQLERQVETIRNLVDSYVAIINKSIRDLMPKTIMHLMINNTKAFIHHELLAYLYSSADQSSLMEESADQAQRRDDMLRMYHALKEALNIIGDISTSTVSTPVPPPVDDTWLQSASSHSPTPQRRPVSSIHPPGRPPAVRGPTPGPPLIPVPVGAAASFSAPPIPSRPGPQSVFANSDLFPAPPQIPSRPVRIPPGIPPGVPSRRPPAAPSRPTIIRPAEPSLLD
# UniProt Q7L7V1, sequence (Q7L7V1 whole entry, looked up): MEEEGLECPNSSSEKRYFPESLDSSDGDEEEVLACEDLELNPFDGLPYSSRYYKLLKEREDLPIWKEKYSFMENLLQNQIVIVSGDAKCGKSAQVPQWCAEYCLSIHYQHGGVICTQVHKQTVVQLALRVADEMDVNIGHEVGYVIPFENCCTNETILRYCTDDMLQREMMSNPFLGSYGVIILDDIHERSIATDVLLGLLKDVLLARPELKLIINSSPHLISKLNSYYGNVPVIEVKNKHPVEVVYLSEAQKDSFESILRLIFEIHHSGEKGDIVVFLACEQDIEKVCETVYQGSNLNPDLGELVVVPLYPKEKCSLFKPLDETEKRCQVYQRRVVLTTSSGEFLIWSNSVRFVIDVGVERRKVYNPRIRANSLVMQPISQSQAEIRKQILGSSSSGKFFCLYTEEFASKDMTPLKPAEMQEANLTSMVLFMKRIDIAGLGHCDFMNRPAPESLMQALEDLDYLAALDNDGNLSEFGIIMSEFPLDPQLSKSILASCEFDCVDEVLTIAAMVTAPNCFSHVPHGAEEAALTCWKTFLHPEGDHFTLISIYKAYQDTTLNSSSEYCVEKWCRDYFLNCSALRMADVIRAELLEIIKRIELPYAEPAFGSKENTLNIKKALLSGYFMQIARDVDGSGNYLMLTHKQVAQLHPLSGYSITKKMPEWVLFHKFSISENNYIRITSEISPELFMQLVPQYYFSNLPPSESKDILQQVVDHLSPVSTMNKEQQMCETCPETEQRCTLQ
# UniProt Q7Z460, sequence (Q7Z460 whole entry, looked up): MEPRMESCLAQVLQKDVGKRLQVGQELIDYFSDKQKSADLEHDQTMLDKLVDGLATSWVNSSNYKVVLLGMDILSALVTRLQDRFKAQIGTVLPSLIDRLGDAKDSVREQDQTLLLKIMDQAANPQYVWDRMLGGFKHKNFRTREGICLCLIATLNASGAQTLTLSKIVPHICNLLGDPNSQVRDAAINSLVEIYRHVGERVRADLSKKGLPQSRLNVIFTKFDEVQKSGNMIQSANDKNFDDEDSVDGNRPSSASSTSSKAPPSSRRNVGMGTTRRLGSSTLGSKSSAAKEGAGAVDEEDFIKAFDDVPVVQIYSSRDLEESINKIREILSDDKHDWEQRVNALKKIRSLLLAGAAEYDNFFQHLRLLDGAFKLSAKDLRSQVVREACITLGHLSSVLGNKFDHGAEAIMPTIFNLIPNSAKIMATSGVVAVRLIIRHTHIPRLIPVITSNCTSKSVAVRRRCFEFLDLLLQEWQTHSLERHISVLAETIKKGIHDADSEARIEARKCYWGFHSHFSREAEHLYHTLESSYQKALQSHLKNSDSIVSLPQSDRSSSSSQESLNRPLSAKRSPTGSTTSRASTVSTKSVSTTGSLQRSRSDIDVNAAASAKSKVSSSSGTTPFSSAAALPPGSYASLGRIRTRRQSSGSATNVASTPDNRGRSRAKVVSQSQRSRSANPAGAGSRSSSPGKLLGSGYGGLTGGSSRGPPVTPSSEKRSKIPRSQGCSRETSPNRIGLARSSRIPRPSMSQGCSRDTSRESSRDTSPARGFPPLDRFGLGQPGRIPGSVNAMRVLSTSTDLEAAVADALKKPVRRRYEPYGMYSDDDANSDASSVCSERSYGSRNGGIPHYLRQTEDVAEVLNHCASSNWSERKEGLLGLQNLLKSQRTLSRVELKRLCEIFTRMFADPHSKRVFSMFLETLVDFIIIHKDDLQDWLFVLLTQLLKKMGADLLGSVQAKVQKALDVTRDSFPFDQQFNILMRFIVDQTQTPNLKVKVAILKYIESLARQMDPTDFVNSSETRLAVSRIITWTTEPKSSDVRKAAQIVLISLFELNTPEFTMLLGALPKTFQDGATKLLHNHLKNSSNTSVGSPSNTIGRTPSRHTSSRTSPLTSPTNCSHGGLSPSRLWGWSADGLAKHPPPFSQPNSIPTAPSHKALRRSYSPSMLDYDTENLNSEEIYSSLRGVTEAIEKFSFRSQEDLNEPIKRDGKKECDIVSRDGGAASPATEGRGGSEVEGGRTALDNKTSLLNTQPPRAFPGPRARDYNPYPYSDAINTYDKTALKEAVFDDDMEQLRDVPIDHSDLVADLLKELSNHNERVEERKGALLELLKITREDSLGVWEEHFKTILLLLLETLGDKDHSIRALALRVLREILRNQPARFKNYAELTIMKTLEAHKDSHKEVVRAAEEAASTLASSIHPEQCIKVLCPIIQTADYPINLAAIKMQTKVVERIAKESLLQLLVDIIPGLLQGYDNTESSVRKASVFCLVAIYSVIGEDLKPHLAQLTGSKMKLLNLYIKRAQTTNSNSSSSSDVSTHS
Target,log2 fold change (alvocidib),log2 fold change (defactinib),log2 fold change (encorafenib),log2 fold change [1],log2 fold change (Tubastatin A),log2 fold change [2],log2 fold change [3],log2 fold change [4],log2 fold change (alisertib),log2 fold change (gefitinib)
DESI2 (UniProt Q9BSY9),-0.07,0.016,-0.057,-0.014,–,–,–,–,–,–
CYP2S1 isoform 2 (UniProt Q96SQ9),–,-0.022,0.024,0,0.027,-0.085,-0.151,-0.219,–,–
CHMP4A (UniProt H0YIN6),-0.197,–,–,–,0.193,–,0.528,0.104,–,–
CLASP1 isoform 4 (UniProt Q7Z460),–,0.223,–,–,–,0.046,–,–,0.063,0.107
CNOT2 (UniProt F8VRS8),–,–,–,–,–,0.004,–,–,–,–
CRLS1 (UniProt Q9UJA2),0.056,–,–,–,0.007,0.068,–,-0.017,0.076,0.079
CSNK1A1 (UniProt P48729),0.007,0.077,0.081,-0.005,-0.105,–,0.019,0.049,–,-0.005
COL12A1 (UniProt Q99715),–,-0.059,0.003,-0.092,–,0.095,0.531,1.32 (active),–,–
DPY19L3 (UniProt Q6ZPD9),–,-0.039,0,-0.096,–,-0.105,–,-0.042,–,–
CSRP2 (UniProt Q16527),-0.028,–,-0.046,-0.056,–,–,–,–,–,–
CHFR (UniProt Q96EP1),–,-0.61 (active),0.063,-0.084,-0.052,0.004,-0.032,0.008,0.033,-0.03
COL6A3 (UniProt P12111),0.045,–,–,–,0.017,-0.126,0.13,–,-0.323,0.164
"CLIP1, A0A3B3ITA2",-0.036,-0.077,–,–,0.152,–,–,–,–,–
DNM2 isoform 4 (UniProt P50570),-0.16,–,0.13,0.06,-0.095,-0.278,0.055,-0.032,-0.007,0.029
CNIH4 (UniProt Q9P003),–,0.442,0.06,-0.249,0.1,0.048,0.049,0.031,0.1,0.17
DHX32 (UniProt Q7L7V1),0.019,-0.043,0.062,0.048,0.027,0.044,–,–,0.017,0.02
CSNK1D (UniProt P48730),0.244,0.103,0.041,0.013,-0.085,–,-0.091,-0.131,0,-0.023
"CSNK2A1, A0A2R8Y4D6",–,–,–,–,–,–,–,0.06,–,–
